In the library only some 12% were active in any assay of this set; here they are far more common.
HP1b binding inh: blocks HP1-beta chromodomain binding to methylated histone tails; AlphaScreen HP1-beta / biotin-H3K9me3 peptide binding; P83916; Potency, µM (titrated, usually from 114 µM), inactives show top-dose activity change, negative = inhibition, hits mostly inhibitors; hit rate 0.56% among 390,000; further: nearly all actives have a fitted effect of over 70% in size
Target sequence (P83916 whole entry, looked up): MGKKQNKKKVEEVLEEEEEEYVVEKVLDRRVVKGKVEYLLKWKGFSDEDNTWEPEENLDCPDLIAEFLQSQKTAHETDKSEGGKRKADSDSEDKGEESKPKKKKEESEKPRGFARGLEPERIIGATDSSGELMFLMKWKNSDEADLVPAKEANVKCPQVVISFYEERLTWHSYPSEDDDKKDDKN
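HP1-beta protein (50 nM final) preincubated 30 min at room temperature with biotinylated H3(1-18)K9me3 peptide (50 nM) in PBS pH 7.4, 0.01% Tween-20, then compound added for 30 min. AlphaScreen streptavidin donor/nickel chelate acceptor beads (10 ug/mL final), 30 min dark, luminescence read.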
Sfp inh: blocks B. subtilis Sfp PPTase activity. Q9F4F7. Biochemical Sfp PPTase activity, qHTS. Potency, µM, inactives show largest response in the series, negative = inhibition, actives largely listed as inhibitors. hit rate 3.5% among 310,000. AID 1490;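 further: the enzyme is Sfp with the accession as filed and its product quenches rhodamine fluorescence; 0% = enzyme reaction without inhibitor and -100% = no enzyme wells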
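With Hepes-Na pH 7.6 buffer containing 10 mM MgCl2, Sfp (15 nM) modified BHQ-2-YbbR (12.5 uM) using rhodamine-CoA (5 uM). Two reads 30 minutes apart at 525/598 nm yielded each well's rate.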
BAZ2B inh: BAZ2B (human) inhibition; Q9UIF8; AlphaScreen BAZ2B-H3K14Ac peptide displacement; Potency, µM (titrated, usually from 114 µM), without a hit: at the top dose activity change, negative = inhibition, actives largely listed as inhibitors; hit rate 4.4% among 360,000; further: on the % scale 0 is the no-effect control and ±100 the full control effect; nearly all actives have a fitted effect of over 60% in size
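BAZ2B 50 nM plus b-H3(5-23)K14Ac 50 nM, PBS pH 7.4/0.01% Tween-20, 30 min RT; compound added (max 110 uM), 30 min RT; streptavidin donor/Ni-chelate acceptor beads 10 ug/mL final, 20 min dark; AlphaScreen read.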
PLK1 PBD block: blocks phosphopeptide binding to human PLK1 polo-box domain. P53350. Potency, µM, inactives show max response, negative = inhibition, most hits filed as inhibitors. hit rate 2.8% among 360,000. AID 720504. Plk1 PBD binding of FITC phosphopeptide, fluorescence polarization; further: series mostly up to about 57 µM; on the % scale 0 is the no-effect control and ±100 the full control effect; nearly all actives have a fitted effect of over 65% in size
G9a inh: inhibitors of human histone lysine methyltransferase G9a | G9a H3K9 monomethylation, AlphaScreen, 2 h | Potency, µM (top dose mostly 102 µM), for inactives: at the top dose activity, negative = inhibition, most hits filed as inhibitors | hit rate 8.8% among 350,000 | AID 504332; further: on the % scale 0 is the no-effect control and ±100 the full control effect; nearly all actives have a fitted effect of over 75% in size
Target sequence (Q96KQ7 913-1193 limits assumed): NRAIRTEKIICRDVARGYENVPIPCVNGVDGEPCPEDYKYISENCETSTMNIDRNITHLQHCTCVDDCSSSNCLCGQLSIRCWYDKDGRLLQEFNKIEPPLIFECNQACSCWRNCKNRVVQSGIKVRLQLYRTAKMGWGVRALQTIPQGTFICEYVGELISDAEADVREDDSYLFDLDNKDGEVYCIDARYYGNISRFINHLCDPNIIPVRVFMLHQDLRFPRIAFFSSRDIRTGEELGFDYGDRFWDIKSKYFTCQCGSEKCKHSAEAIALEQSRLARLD
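Quantitative HTS format: methyltransferase activity on a biotin-tagged H3K9 peptide is measured by AlphaScreen, using a rabbit anti-monomethyl-H3K9 antibody with streptavidin donor and anti-IgG acceptor beads. Final levels are 20 nM enzyme, 500 nM peptide, 20 uM SAM; 2 h RT.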
JMJD2A Tudor: JMJD2A Tudor domain (human) inhibition; O75164; AlphaScreen JMJD2A-Tudor / H3K4me3 peptide binding; Potency, µM (titrated, usually from 114 µM), for the others: at the top dose activity change, negative = inhibition, hits mostly inhibitors; hit rate 4.4% among 390,000; AID 504339; further: on the % scale 0 is the no-effect control and ±100 the full control effect; nearly all actives have a fitted effect of over 50% in size
TbPYK confirm: confirmation of Trypanosoma brucei pyruvate kinase inhibitors; shares compounds with PLK1 PBD block; recombinant TbPYK, Kinase-Glo ATP luminescence; Potency, µM (series often up to 76.9 µM), for inactives: at the top dose activity change, negative = inhibition, actives largely listed as inhibitors; hit rate 67% among 890; further: on the % scale 0 is the no-effect control and ±100 the full control effect; nearly all actives have a fitted effect of over 70% in size
TbPYK orthogonal: inhibits T. brucei pyruvate kinase in orthogonal ADP-Glo assay. shares compounds with PLK1 PBD block. recombinant TbPYK, ADP-Glo luminescence, 60 min. Potency, µM (titrated, usually from 76.9 µM), without a hit: top-dose activity change, negative = inhibition, usual class: inhibitors. hit rate 62% among 890; further: on the % scale 0 is the no-effect control and ±100 the full control effect; nearly all actives have a fitted effect of over 75% in size
An asterisk follows results filed as active; ? = inconclusive; nt = no result given; [ ] = dose if it differs, or a comment. The call rests on the fitted dose curve; in most records, active means well fitted curve in the direction sought with a large enough effect; inconclusive means small, poorly fitted or top-dose-only effect, or another doubt; inactive means no such curve, though single readings can be large; an effect the other way counts as inactive or inconclusive. Potency means the concentration at half of the fitted maximal effect.

SMILES	HP1b binding inh	Sfp inh	BAZ2B inh	PLK1 PBD block	G9a inh	JMJD2A Tudor	TbPYK confirm	TbPYK orthogonal
O=C(NCc1ccccc1)c1ccc2c(c1)CCN2S(=O)(=O)c1ccccc1	2%	nt	1%	nt	4%[59 µM]	-16%	nt	nt
COCCn1c(=S)[nH]c2sc3c(c2c1=O)CCCC3	31%	-27%	0%	-14%	7.9µM*	-14%	10µM*	10µM*
COc1ccc(CCN(C)C(=O)COC(=O)/C=C/c2ccc(C)o2)cc1OC	-19%	nt	?	-30%	35µM*	?	32µM*	35µM*
CN(CC(=O)Nn1cnnc1)S(=O)(=O)c1ccccc1	11%	7%	-23%	-3%	-4%[59 µM]	-9%	nt	nt
CC(=O)SC1CC2=CC(=O)CC[C@]2(C)C2CC[C@@]3(C)C(CC[C@@]34CCC(=O)O4)C12 (stereo partly specified)	nt	nt	nt	nt	27%[59 µM]	nt	nt	nt
CCn1cc2c(n1)-c1c(oc(C(=O)Nc3ccc(Br)cc3F)c1C)CC2	23%	nt	-8%	nt	-9%[59 µM]	-14%	nt	nt
CCOC(=O)C1=C(N)N(c2ccccc2)C(=O)C1	?	6%	-3%	3µM*	17%[12.7 µM]	3.5µM*	-2%	-2%
COc1cccc(C(c2sc3nc(C)nn3c2O)N2CCc3ccccc3C2)c1 (stereo unspecified)	50µM*	32µM*	-1%	?	4µM*	20µM*	20µM*	25µM*
CC(=O)c1cccc(NC(=O)C2CCN(S(=O)(=O)c3ccc4c(c3)CCCN4C(C)=O)CC2)c1	17%[57 µM]	nt	0%	nt	2%[59 µM]	-15%	nt	nt
CCOc1ccc(-c2c(C#N)c(N)nc3sc(C(=O)c4ccccc4)c(N)c23)cc1	112%	-19%	0%	?	4%[59 µM]	15%	nt	nt
CCn1cc(Cl)c(C(=O)Nc2nccs2)n1	43%	5%	-2%	4%	27%	6%	nt	nt
CN1CCN(c2ncc3nc(-c4ccccc4)c(=O)n(CCC#N)c3n2)CC1	nt	3%	nt	nt	-1%[12.7 µM]	nt	nt	nt
C=CCN=c1scc(C)n1/N=C/c1ccc(O)c(O)c1	-15%	32µM*	40µM*	-1%	?	?	0.71µM*	10µM*
O=C(CSc1ccc2ccccc2c1)NCCc1ccc(O)c(O)c1	79µM*	25µM*	nt	-13%	2.5µM*	7.9µM*	7.1µM*	16µM*
C[C@H](CCC(=O)NCC(=O)O)C1CC[C@H]2[C@H]3C(C[C@H](O)[C@]12C)[C@@]1(C)CC[C@@H](O)C[C@H]1C[C@H]3O (stereo partly specified)	nt	14%	nt	nt	38%[59 µM]	nt	nt	nt
O=S(=O)(NCCC(c1ccc(F)cc1)c1ccco1)c1ccccc1 (stereo unspecified)	?	-16%	-2%	21µM*	?	?	-3%	-5%
Nc1cc(Cl)ccc1C(=O)OCC(=O)NCc1cccs1	31%	nt	nt	-2%	nt	-6%	nt	nt
C/C(Cn1nc([N+](=O)[O-])cc1C)=N\NC(=O)COc1c(Cl)cc(Cl)cc1Cl	9%	5%	-33%	-9%	16%[59 µM]	-15%	2%	-3%
Nc1ccc(S(=O)(=O)c2cc(O)c3ccccc3c2O)cc1	13µM*	nt	nt	2.7µM*	nt	45µM*	13µM*	32µM*
Cc1cc(C)nc(Sc2nc(Cl)nc(N(c3ccccc3)c3ccccc3)n2)n1	41%	25µM*	?	13µM*	?	6.3µM*	?	35µM*
Cc1ccc(S(=O)(=O)NC(CC(=O)NC2CCCC2)c2ccco2)cc1 (stereo unspecified)	23%	?	0%	-3%	8%[59 µM]	-7%	nt	nt
Cc1ccc(S(=O)(=O)n2c([N+](=O)[O-])cnc2C)c(C)c1C	?	-8%	0%	21µM*	-1%[59 µM]	?	4%	-4%
CC(C)(C)n1nnnc1C(c1ccccc1)N1CCc2ccccc2C1 (stereo unspecified)	18%	4%	10%	-1%	?	-6%	nt	nt
COc1ccc(OC)c(NC(=O)c2ccccc2N(Cc2ccccc2)S(C)(=O)=O)c1	7%	-7%	-30%	-9%	?	-31%	8.9µM*	14µM*
CCC[n+]1c(C)sc2c(OC)ccc(OC)c21	40%	4µM*	5%	0%	25µM*	16µM*	2.8µM*	7.9µM*
SMILES	HP1b binding inh	Sfp inh	BAZ2B inh	PLK1 PBD block	G9a inh	JMJD2A Tudor	TbPYK confirm	TbPYK orthogonal
Cc1ccc(Oc2ccc(OCC(=O)NC3CCS(=O)(=O)C3)cc2)cc1 (stereo unspecified)	-11%	2%	4%	-12%	29%	-9%	nt	nt
O=c1ccc2nc3ccccc3sc-2c1	nt	nt	nt	21µM*	nt	nt	13µM*	?
Cc1cnc(CNc2cc(-c3ccccc3CN(C)C)ncn2)cn1	nt	-13%	nt	nt	-2%[0.501 µM]	nt	nt	nt
CCOC(=O)CCN1C(=O)[C@H]2[C@H]3[C@H](O)[C@H](O)C/C(=N/OCC(C)C)[C@H]3CC[C@@H]2C1=O	nt	22%	nt	nt	nt	nt	nt	nt
O=S(=O)(/N=S1\CC=CCN1S(=O)(=O)c1ccccc1)c1ccccc1 (stereo unspecified)	?	nt	nt	3.4µM*	nt	-29%	0.5µM*	1.4µM*
Cc1ccccc1NC(=S)NCC1CCC(CNC(=S)Nc2ccccc2C)CC1 (stereo unspecified)	16%	-15%	-5%	-10%	nt	-31%	nt	nt
Cc1cc(O)c(NC(=S)NC(=O)c2ccc(-c3ccc(Cl)cc3)o2)cc1C	5%	?	1%	-1%	11%[12.7 µM]	-18%	nt	nt
CN(C)CCCNC(=O)C(=O)NCC(c1ccc2c(c1)OCO2)N1CCOCC1 (stereo unspecified)	42%[57 µM]	nt	40%	nt	1%[59 µM]	-17%	nt	nt
O=C(Nc1ccc2c(c1)ncn2-c1ccccc1)c1ccco1	8%	32µM*	2%	?	11µM*	-22%	14µM*	4.5µM*
CCOc1cc(/C=C2\SC(=N)N(c3nccs3)C2=O)ccc1OCCN1CCOCC1	7%	8%	-32%	-10%	-21%	-29%	?	?
Cc1ccc2nc(-c3ccc(Cl)cc3)cc(C(=O)OCC(=O)c3ccccc3)c2c1	44%	nt	-1%	nt	43%[59 µM]	3%	nt	nt
O=c1cc(O)n(-c2ccccc2)c(=S)[nH]1	-5%	35µM*	1%	3.4µM*	18µM*	-20%[11.4 µM]	?	-21%
O=C(C1CCCCC1)N1C[C@@H](O)[C@H](n2cc(C3CC3)nn2)C[C@@H]1c1ccccc1	nt	nt	nt	1%	nt	nt	nt	nt
COC(=O)c1cnc(N2CCN(c3ccccc3F)CC2)c2ccccc12	117%[57 µM]	nt	37%	nt	78%[59 µM]	90%	nt	nt

Screens (PubChem BioAssay)
